According to PubChem BioAssay (EPA / NIEHS):
The source made the active and inactive calls. Rule for the calls: active = hit-call score of the fitted dose curve at least 0.9, where 1 is the maximum; inactive = score below 0.9.

Assay: ATG_TGFb_CIS: Attagene CIS-FACTORIAL HepG2 Assay for human Transforming Growth Factor (TGF) (AID 2282967)
Conditions: HepG2 Attagene CIS TGFb reporter, mRNA transcription; actives raise or lower the signal
Procedure, shortened: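 After a 24-hour incubation with compound, transfected HepG2 cells were lysed for RNA; reporter cDNA was amplified, fluorescently end-labeled and separated by CE. DMSO served as baseline for bidirectional fits.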
With `CC[C@H](C)[C@H]1O[C@]2(C=C[C@@H]1C)C[C@@H]1C[C@@H](C/C=C(\C)[C@@H](O[C@H]3C[C@H](OC)[C@@H](O[C@H]4C[C@H](OC)[C@@H](NC)[C@H](C)O4)[C@H](C)O3)[C@@H](C)/C=C/C=C3\CO[C@@H]4[C@H](O)C(C)=C[C@@H](C(=O)O1)[C@]34O)O2` the outcome was “inactive”. In the case of `CON=C(C(=O)OC)c1ccccc1CON=C(C)c1cccc(C(F)(F)F)c1`, the outcome is reported as “inactive”. For `CC(COc1ccc(Oc2ccccc2)cc1)Oc1ccccn1` (configuration not stated), the outcome was “inactive”. In the case of `CCCCN(CC)c1c([N+](=O)[O-])cc(C(F)(F)F)cc1[N+](=O)[O-]`, the outcome is reported as “inactive”. With `CCc1cnc(C2=NC(C)(C(C)C)C(=O)N2)c(C(=O)O)c1` (configuration not stated) the outcome was “inactive”. For `COc1cc(OC)nc(Sc2cccc(Cl)c2C(=O)O)n1`, the outcome was “inactive”. In the case of `COP(=O)(NC(C)=O)SC` (configuration not stated), the outcome is reported as “inactive”. For `COP(=O)(OC)SCn1c(=O)oc2cc(Cl)cnc21`, the outcome was “inactive”. For `CC(C)N(C(=O)SCC(Cl)=C(Cl)Cl)C(C)C`, the outcome was “inactive”. For `Cc1cc(C2CC2)nc(Nc2ccccc2)n1`, the AC50 was 50 µM (active). With `C#CC(C)(C)NC(=O)c1cc(Cl)cc(Cl)c1` the outcome was “inactive”. For `Cc1ccn2nc(S(=O)(=O)Nc3c(F)cccc3F)nc2n1`, the outcome was “inactive”. In the case of `CCc1cccc(C)c1N(C(=O)CCl)C(C)COC` (configuration not stated), the outcome is reported as “inactive”. For `CCc1cccc(CC)c1N(COC)C(=O)CCl`, the outcome was “inactive”. In the case of `CCOP(=O)(SC(C)CC)N1CCSC1=O` (configuration not stated), the outcome is reported as “inactive”. In the case of `CCOP(=S)(Oc1cnc(C(C)(C)C)nc1)OC(C)C` (configuration not stated), the AC50 is reported as 86.9 µM (active). For `CCCSP(=O)(OCC)Oc1ccc(Br)cc1Cl` (configuration not stated), the outcome was “inactive”.
